Where “and” joins values, the source holds several entries; their conditions need not be identical. Identical values can stand only once. Calls of active or inactive are those of the source. Rule for the calls: active = hit-call score of the fitted dose curve at least 0.9, where 1 is the maximum; inactive = score below 0.9.
The compounds below were run on Plasminogen activator inhibitor-1 (PAI1), SERPINE1 (gene 5054) (assay: BSK_BE3C_PAI1: BioMAP Diversity Plus: BE3C Assay for Plasminogen activator inhibitor-1 (PAI1) Biomarker Activity (AID 2283037)). Conditions: primary human bronchial epithelial cells; actives raise or lower the signal.
Description: BSK_BE3C is a cell-based, multiplexed-readout assay that uses bronchial epithelial cell, a human lung primary cell, with measurements taken at 24 hours after chemical dosing in a 96-well plate.BSK_BE3C_PAI1 is an assay component measured in the BSK_BE3C assay. It measures PAI-1 antibody related to regulation of gene expression using ELISA technology.Data from the assay component BSK_BE3C_PAI1 was analyzed into 1 assay endpoint. This assay endpoint, BSK_BE3C_PAI1, was analyzed with bidirectional fitting relative to DMSO as the negative control and baseline of activity. Using a type of binding reporter, gain or loss-of-signal activity can be used to understand changes in the signaling as they relate to the gene SERPINE1. Furthermore, this assay endpoint can be referred to as a primary readout, because this assay has produced multiple assay endpoints where this one serves a signaling function. To generalize the intended target to other relatable targets, this assay endpoint is annotated to the cytokine intended target family, where the subfamily is plasmogen activator inhibitor.
The levels of cell surface (or secreted, indicated by the prefix "s") biomarker endpoints were measured by ELISA. Overt cytotoxicity to cells in confluent adherent cultures (all systems other than the BT system) was assessed by measuring total protein levels using sulforhodamine B (SRB) staining in parallel cultures at the time of biomarker measurements, indicated as SRB endpoints. For proliferation assays for adherent cell types, individual cell types are cultured at sub-confluence and relative cell numbers quantified by SRB staining at time points optimized for each system (48 h: 3C and CASM3C systems; 72 h: BT and HDF3CGF systems; 96 h: SAg system). SRB was performed by staining cells with 0.1% SRB after fixation with 10% TCA and reading wells at 560 nm.Viability and proliferation of PBMC (T cells) was quantified by Alamar Blue reduction for the SAg and BT systems. For PBMC viability (referred to as PBMC Cytotoxicity within the assay endpoint names), cells were plated (75,000/well in a 96-well plate) and then chemical samples added for 1 h before addition of activators, SEB and TSST-1 (20 ng/mL final concentration each). Cells were incubated for 90 h. Then, Alamar Blue (20 uL/well) (Invitrogen, Cat DAL1100) was added for 6 h, and the plates were read with a fluorescence microplate reader at 546/580 nm (excitation/emission). For PBMC proliferation, cells were plated and activated as above but incubated for only 16 h prior to addition of Alamar Blue. Plates were read after 6 h.
With `CN(C)c1ccc(C(c2ccccc2)c2ccc(N(C)C)cc2)cc1` the AC50 was 10.9 µM (active).
For `CCCCCCCCCCC1CO1` (configuration not stated), the outcome was “inactive”.
For `COc1ccccc1Oc1c(NS(=O)(=O)c2ccc(C(C)(C)C)cc2)nc(-c2ncccn2)nc1OCCO`, the outcome was “inactive”.
With `CCC[Si](OC(C)=O)(OC(C)=O)OC(C)=O` the outcome was “inactive”.
For `Cc1cc(-n2nc3ccc(Cl)cc3n2)c(O)c(C(C)(C)C)c1`, the outcome was “inactive”.
`CCCCCCCCCCCCCCCCCC[N+](C)(C)C` was tested, and the outcome was “inactive”.
In the case of `CCC(C)=NO`, the outcome is reported as “inactive”.
For `CC[N+](CC)(CC(=O)Nc1c(C)cccc1C)Cc1ccccc1` (tested in a mixture with another compound), the outcome was “inactive”.
`CC(C)C1OCCN1CCOC(=O)NCCCCCCNC(=O)OCCN1CCOC1C(C)C` (configuration not stated) was tested, and the outcome was “inactive”.
For `C1CN(CCOCCN2CCOCC2)CCO1`, the outcome was “inactive”.
`CN(C)Cc1cc(C(C)(C)C)c(O)c(C(C)(C)C)c1` was tested, and the outcome was “inactive”.
`Sc1nc2ccccc2s1` was tested, and the outcome was “inactive”.
With `CCCCCCCCCC/C=C/C1CC(=O)OC1=O` (configuration not stated) the AC50 was 20 µM (active).
With `Cc1c(C(N)=O)cc([N+](=O)[O-])cc1[N+](=O)[O-]` the outcome was “inactive”.
`O=C(C(=O)c1ccccc1)c1ccccc1` was tested, and the outcome was “inactive”.
In the case of `CCCCC(CC)COC(=O)C=Cc1ccc(OC)cc1` (configuration not stated), the outcome is reported as “inactive”.
`CN(C)CCC(c1ccc(Cl)cc1)c1ccccn1` (configuration not stated) was tested, and the outcome was “inactive”.
For `CC(C)CC(=O)CC(C)CC(C)C` (configuration not stated), the AC50 was 37.4 µM (active).
For `Oc1cccc2ccccc12`, the outcome was “inactive”.
With `O=[N+]([O-])c1cc(S(=O)(=O)Nc2ccccc2)ccc1Nc1ccccc1` the AC50 was 24.7 µM (active) and 27.1 µM (active).
For `COC(=O)/C=C\C(=O)OC`, the outcome was “inactive”.
`OC(C(F)(F)F)(C(F)(F)F)C(O)(C(F)(F)F)C(F)(F)F` was tested, and the AC50 was 13.9 µM (active) and 12.5 µM (active).
In the case of `COc1ccc(C(=O)c2ccccc2O)c(O)c1`, the AC50 is reported as 24.5 µM (active) and 27.2 µM (active).
With `COc1cc(CNC(=O)CCCC/C=C/C(C)C)ccc1O` the outcome was “inactive”.
With `CC[N+](CC)(CC(=O)Nc1c(C)cccc1C)Cc1ccccc1` the outcome was “inactive”.
In the case of `CCCCCCC(O)CCCCCCCCCCC(=O)OC` (configuration not stated), the outcome is reported as “inactive”.
With `Cc1cccnc1` the outcome was “inactive”.

— PubChem BioAssay (EPA / NIEHS)
